Screening data from PubChem BioAssay.
TDP-43 rescue = rescues yeast from TDP-43 toxicity; AID 1347073; Potency, µM (series often up to 46.1 µM), most hits filed as activators; yeast TDP-43 toxicity rescue, BacTiter-Glo growth, 24 h; 45,000 tested, 0.45% active; active = well fitted activation curve with a large enough effect; also: 0% is about no effect; nearly all actives have a fitted effect of over 55% in size
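TDP-43-expressing yeast, pregrown in raffinose, seeded at OD600 0.02 in galactose medium with compound for 24 hr at 30 deg C. Growth read by BacTiter-Glo luminescence, so rescue of toxicity appears as activation.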
An asterisk follows results filed as active; i = inactive. This is one part of a sample in which hits are shown more often than they occur. Potency is read from the fitted curve at half-maximal effect.

SMILES | TDP-43 rescue
N/C(=N\OC(=O)Cc1ccccc1)c1ccc([N+](=O)[O-])cc1 | 11.2µM*
O=C(O)Cc1coc2ccc3ccccc3c12 | 12.6µM*
O=C(NC(=S)Nc1cccc2cc(O)ccc12)c1ccccc1Br | 15.8µM*
Cc1nn(CCCC(=O)NCc2cccc(Cl)c2)c(=O)c2c1sc1ccccc12 | i
O=C(CCCSc1ccc(Cl)cc1)Nc1ccccc1O | 11.2µM*
O=C(Nc1ccc(Cl)cn1)c1ccc(COc2ccccc2Br)o1 | 11.2µM*
Cc1ccc(S(=O)(=O)N2CCCC2C(=O)Nc2ccc(Br)cc2)cc1 (stereo unspecified) | 12.6µM*
CCCSc1ncc(Cl)c(C(=O)Nc2c(C(=O)c3ccc(F)cc3)oc3ccccc23)n1 | i
O=C(Nc1noc2ccccc12)c1ccc(F)cc1 | i
CC(C)Sc1nc2sc3c(c2c(=O)n1Cc1ccccc1)CCCC3 | i
O=C(Nc1cccc(Cl)c1)c1ccc2c(c1)OCCO2 | i
CCN(CC)c1nc(Oc2ccc(C(=O)NN)cc2)nc(Oc2ccc(C(=O)NN)cc2)n1 | i
Cc1cc(/C=C(\C#N)C(=O)N2CCCCC2)cc(C)c1O | i
Fc1cccc(-n2ncc3c2ncn2nc(COc4ccc(Cl)cc4)nc32)c1 | i
COc1cc(/C=N/NC(=O)CN2CCOCC2)ccc1OCc1ccccc1 | i
COc1ccccc1N1CCN(c2c3c(nc4nncn24)CCC3)CC1 | i
Cc1ccc(NC(=O)c2ccc(Cl)cc2Cl)c(C(=O)c2ccccc2)c1 | i
COc1ccc(C(=O)N(Cc2sccc2C)C2CCS(=O)(=O)C2)cc1Cl (stereo unspecified) | i
Cc1ccc(-c2nnc3c4ccccc4c(C)nn23)cc1NC(=O)c1ccccc1Cl | i
CC1CCN(C(=O)CSc2nnc(-c3cccnc3)o2)CC1 | i
COc1ccc(-c2cc(C(=O)Oc3ccc(C)c(C)c3)c3ccccc3n2)cc1 | i
O=C1CC(N2CCSCC2)C(=O)N1c1ccccc1 (stereo unspecified) | i
Cc1cc(C)c(Cn2c(=O)n(CCCCCC(=O)NCc3ccc4c(c3)OCO4)c(=O)c3sccc32)c(C)c1 | i
C#CCOc1c(Br)cc(/C=C2/C(=O)ON=C2C)cc1OC | i
Cc1ccc(C(=O)N2CCN(S(=O)(=O)c3cc(Br)ccc3Br)CC2)o1 | 14.1µM*
SMILES | TDP-43 rescue
c1ccc(-c2nc(N3CCOCC3)sc2-c2ccccc2)cc1 | 25.1µM*
Cc1cccc(NC(=O)C2CCCN(c3nnc(-n4c(C)ccc4C)s3)C2)c1C (stereo unspecified) | i
COCCNC(=O)Cn1c(=O)n(CCCCCC(=O)NCc2ccccc2Cl)c(=O)c2sccc21 | i
COc1ccc(Cl)cc1C(=O)OCC(=O)NC1CCCC(C)C1C (stereo unspecified) | 17.8µM*
N#Cc1ccccc1NC(=O)CSc1nnc(N)s1 | i
CN(C)C(=O)c1cn(-c2ccccc2)nc1-c1cccc([N+](=O)[O-])c1 | i
O=C(NC(=S)NNC(=O)c1ccccc1O)c1cccnc1 | i
O=C(CCCn1c(=O)c2cccn2c2ccccc21)Nc1cccc(Cl)c1 | i
O=C(NCc1ccc(F)c(F)c1)c1cccc2c(-c3cccnc3)coc12 | 10µM*
COc1ccc(C)cc1NC(=O)c1sc2nc(C)nc(N3CCOCC3)c2c1C | i
COc1ccc(CCNC(=O)C(C)n2nc(C)c3sc4ccccc4c3c2=O)c(OC)c1 (stereo unspecified) | i
CN1CCN(S(=O)(=O)c2ccc(Sc3nnnn3-c3ccccc3)c([N+](=O)[O-])c2)CC1 | i
CC(C)CNC(=O)c1cccc2c(-c3cccnc3)coc12 | i
COc1ccc(CC(=O)O/N=C(\N)c2cccc([N+](=O)[O-])c2)cc1 | i
Cn1nccc1-c1coc2c(C(=O)NCC3CCOCC3)cccc12 | i
Cc1cc(C)cc(NC(=S)NCC2CCN(C(C)c3ccccc3)C2)c1 (stereo unspecified) | i
Cc1ccc([N+](=O)[O-])cc1NC(=S)NC(=O)c1cccnc1 | i
O=C(O)c1nn(CCOc2c(Cl)cccc2Cl)c(=O)c2ccccc12 | i
Cc1c(CCNC(=O)C(C)(C)C)sc2nc(-c3ccc(F)cc3)nn12 | i
COc1nc(Nc2cccc([N+](=O)[O-])c2)nc(OC)n1 | i
COc1ccc(NC(=O)CSc2nc3ccccc3nc2N2CCC(C)CC2)cc1 | i
O=C1CC(N2CCN(c3ccccc3)CC2)C(=O)N1Cc1ccc(Cl)cc1 (stereo unspecified) | i
COc1ccc(-c2nc(CNS(=O)(=O)c3ccccc3)cs2)cc1 | i
Fc1ccccc1-n1ncc2c1ncn1nc(Cc3ccccc3)nc21 | 11.2µM*
COc1cccc(/C=N/NC(=O)N/N=C/c2cccc(OC)c2O)c1O | i
SMILES | TDP-43 rescue
Cc1ccc(-n2nnnc2SCC(=O)NNC(=O)c2ccc([N+](=O)[O-])cc2)cc1 | i
COc1ccc(-n2nc([N+](=O)[O-])c(=NCCc3cccc(C)c3)n2O)cc1 | 12.6µM*
COc1ccc(N2CCC(CNC(=S)Nc3cccc(C)c3)C2)cc1 (stereo unspecified) | 14.1µM*
COc1ccc(/C=C(\C#N)C(=O)OCC(=O)Nc2c(C)cccc2C)cc1 | i
O=[N+]([O-])c1ccc(Oc2ccc(/C=N/O)cc2)nc1 | i
Cc1ccc(NC(=O)N2CCc3cc(S(=O)(=O)N4CCC(C)CC4)ccc32)cc1 | i
Cc1cc(C(=O)N/N=C/c2sc(N3CCOCC3)nc2-c2ccccc2)c(C)o1 | i
CCc1ccc(CNc2ncc(-c3cccc(OC)c3)n2C)cc1 | i
COc1ccc2c(c1)Cc1sc(NC(=O)c3ccc(Cl)cc3)nc1-2 | i
Cc1ccc(NC(=O)C2CCCN2S(=O)(=O)c2ccc3c(c2)n(C)c(=O)c(=O)n3C)cc1 (stereo unspecified) | i
COc1cccc(C(=O)N(Cc2ccc(N(C)C)cc2)Cc2ccco2)c1 | i
COc1cc(OC)cc(C(=O)OCc2ccc([N+](=O)[O-])cc2)c1 | i
O=C(O)c1ccccc1OCCOc1ccccc1 | 22.4µM*
COc1cccc(NC(=O)Cn2c(=O)n(CC(=O)NCCc3ccccc3)c(=O)c3sccc32)c1 | i
Cc1cccc(OCCSc2nc3ccccc3n2CC(=O)N2CCOCC2)c1 | i
CN(c1ccccc1C(=O)O)S(=O)(=O)c1ccc2[nH]c(=O)oc2c1 | i
COc1cc(/C=C/C(=O)OC(C)C(=O)Nc2ccc(Cl)cn2)ccc1OC(F)F (stereo unspecified) | i
COc1ccc(NC(=O)c2cccc3c(-c4cccnc4)coc23)cc1 | 10µM*
COc1ccc(Cl)cc1C(=O)OCC(=O)N1CCCC(C)C1 (stereo unspecified) | i
CCC(C(=O)NCc1cc(OC)ccc1OC)n1nc(C)c2sc3ccccc3c2c1=O (stereo unspecified) | i
c1ccc(-c2nc(-c3ccco3)n3ccccc23)cc1 | 12.6µM*
O=C(COC(=O)c1ccc([N+](=O)[O-])o1)NC1CCS(=O)(=O)C1 (stereo unspecified) | i
Cc1c(Cl)cccc1NC(=O)C1CCCN(c2nnc(-n3c(C)ccc3C)s2)C1 (stereo unspecified) | i
Cc1cc2oc(C(=O)N(Cc3ccc(N(C)C)cc3)Cc3ccco3)c(C)c2cc1Cl | i
O=C(Nc1ccc(C(=O)O)cc1)/C(=C/c1ccc2c(c1)OCO2)NC(=O)c1cccc(Br)c1 | i
Nn1c(=O)c2ccccc2n2c(SCc3ccccc3)nnc12 | i
COc1cc(/C=N/NC(=O)CN2CCCCC2)ccc1OCc1ccccc1 | i
CN(C)CCCNc1cc(C(C)(C)C)nc2c(-c3ccccc3)cnn12 | i
CC(C)(C)C(=O)Cn1c(=O)n(CCCCCC(=O)NCc2ccc3c(c2)OCO3)c(=O)c2sccc21 | i
